{"source": "PubChem BioAssay AID411", "about": "(National Center for Advancing Translational Sciences (NCATS), 2006)", "note": "Among all 72,000 compounds or so, about 1,600 (2.2%) were called active. Calls follow the shape of the dose curve; as a rule, active = well fitted inhibition curve with a large enough effect; inconclusive = small, poorly fitted or top-dose-only effect; inactive = flat fitted curve, though single readings scatter. The list comes from a sample in which actives are over-represented; it also holds similar structures and randomly drawn compounds. % is scaled to controls: 0 for no effect and ±100 for the full control effect; potency is read from the fitted curve at half-maximal effect."}
{"target": "Luciferin 4-monooxygenase (Photinus pyralis) (UniProt P08659)", "sequence (P08659 whole entry, looked up)": "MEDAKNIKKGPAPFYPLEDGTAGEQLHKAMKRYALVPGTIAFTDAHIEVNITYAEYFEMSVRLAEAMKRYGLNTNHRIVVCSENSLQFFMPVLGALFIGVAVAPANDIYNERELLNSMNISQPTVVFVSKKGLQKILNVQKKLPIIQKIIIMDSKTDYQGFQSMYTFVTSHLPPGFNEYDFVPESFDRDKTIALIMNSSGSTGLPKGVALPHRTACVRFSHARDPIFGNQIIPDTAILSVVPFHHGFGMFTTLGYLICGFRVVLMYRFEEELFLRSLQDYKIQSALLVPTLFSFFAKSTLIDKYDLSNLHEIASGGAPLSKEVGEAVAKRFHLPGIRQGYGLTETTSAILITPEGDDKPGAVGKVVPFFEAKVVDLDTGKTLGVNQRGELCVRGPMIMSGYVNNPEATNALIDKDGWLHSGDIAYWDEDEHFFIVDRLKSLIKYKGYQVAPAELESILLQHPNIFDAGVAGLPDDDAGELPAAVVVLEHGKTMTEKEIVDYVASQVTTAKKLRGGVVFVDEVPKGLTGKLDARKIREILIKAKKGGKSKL", "assay": "qHTS Assay for Inhibitors of Firefly Luciferase; also: nearly all actives have a fitted effect of over 40% in size", "settings": "purified firefly luciferase, luminescence, 8 min; series mostly up to 57.1 µM; activity change, negative = inhibition: at the top concentration", "method": "To aid in the interpretation of high-throughput screening (HTS) results derived from luciferase-based assays, we used quantitative HTS, an approach that defines the concentration-response behavior of each library sample, to profile the ATP-dependent luciferase from Photinus pyralis against more than 72 000 samples. Luciferase (PKLight, Cambrex Corporation) was assayed for its ability to generate light using ATP and luciferin as substrates. The ATP concentration in the assay (10 uM) was within the linear range of enzyme activity for the assay conditions used. See following reference for further details: [1] Auld DS, Southall NT, Jadhav A, Johnson RL, Diller DJ, Simeonov A, Austin CP, Inglese J. Characterization of chemical libraries for luciferase inhibitory activity. J Med Chem. 2008 Apr 24;51(8):2372-86. Auld DS, Zhang YQ, Southall NT, Rai G, Landsman M, Maclure J, Langevin D, Thomas CJ, Austin CP, Inglese J. A Basis for Reduced Chemical Library Inhibition of Firefly Luciferase Obtained from Directed Evolution. J. Med. Chem., 2009, 52 (5), pp 1450#1458 [3] Auld DS, Thorne N, Nguyen DT, Inglese J. A specific mechanism for nonspecific activation in reporter-gene assays. ACS Chem Biol. 2008 Aug 15;3(8):463-70. Auld DS, Thorne N, Maguire WF, Inglese J. Mechanism of PTC124 activity in cell-based luciferase assays of nonsense codon suppression. Proc Natl Acad Sci U S A. 2009 Mar 3;106(9):3585-90. Inglese J, Auld DS, Jadhav A, Johnson RL, Simeonov A, Yasgar A, Zheng W, Austin CP. Quantitative high-throughput screening: a titration-based approach that efficiently identifies biological activities in large chemical libraries. Proc Natl Acad Sci U S A. 2006 Aug 1;103(31):11473-8.\nFour uL of substrate mix (final concentration, 50 mM imidazole pH 7.2, 50 mM KCl, 7 mM MgCl2, 10 uM ATP, 0.01% Tween 20, 0.05% BSA) was dispensed into white 1536 well plates. Twenty-three nL of compound was delivered by a pin tool and 2 uL of luciferase detector mix (PKLight, Cambrex) was added. Following 8-minute incubation at ambient temperature, luminescence was measured by a ViewLux (Perkin Elmer) at 5 seconds exposure/plate."}
{"compound": "Cc1ccc2cc3cc(C(=O)N4CCCCCC4)oc3nc2c1", "Potency": "7.94 µM (active)"}
{"compound": "NS(=O)(=O)c1cc(Cl)c(Cl)c(S(N)(=O)=O)c1", "activity change, negative = inhibition": "-1.68% [at 25.5 µM] (inactive)"}
{"compound": "CC(c1nnc(SCC(=O)Nc2sccc2C#N)n1-c1ccc(Cl)cc1)N(C)C", "note": "(stereo unspecified)", "activity change, negative = inhibition": "1.74% (inactive)"}
{"compound": "COc1ccc(-c2nn(-c3ccccc3)cc2C(=O)Nc2nc(CC(C)=O)ns2)cc1", "activity change, negative = inhibition": "1.9% (inactive)"}
{"compound": "CCOc1ccc(-c2nnn(CC(=O)N3CCN(c4ccc(F)cc4)CC3)n2)cc1OCC", "activity change, negative = inhibition": "1.81% (inactive)"}
{"compound": "O=C(Nc1ccncc1)c1c(F)cccc1F", "activity change, negative = inhibition": "-1.11% (inactive)"}
{"compound": "COc1ccccc1CNc1ccnc(-c2c(C)noc2C)n1", "activity change, negative = inhibition": "-0.167% [at 2.29 µM] (inactive)"}
{"compound": "O=C(Nc1ccc(Cl)cn1)Nc1cccs1", "activity change, negative = inhibition": "-15.8% (inactive)"}
{"compound": "COc1ccc(-c2noc(-c3cccc(OC)c3OC)n2)cc1OC", "Potency": "6.31 µM (active)"}
{"compound": "Cc1ccc(C(=O)COc2cccc(NC(=O)c3ccco3)c2)cc1", "activity change, negative = inhibition": "-18.4% (inactive)"}
{"compound": "O=C1CCC(C(=O)Nc2ccc(OC(F)F)cc2)N1", "note": "(stereo unspecified)", "activity change, negative = inhibition": "-35% (inactive)"}
{"compound": "CC(C)(C)c1csc(NC2=NS(=O)(=O)c3ccccc32)n1", "Potency": "7.94 µM (active)"}
{"compound": "CCCCc1cc(=O)oc2cc(C)cc(OCc3nn[nH]n3)c12", "activity change, negative = inhibition": "3.09% (inactive)"}
{"compound": "CN1C(=O)c2ccccc2C(C(=O)NCCCN2CCCC2)C1c1c[nH]c2ccccc12", "note": "(stereo unspecified)", "activity change, negative = inhibition": "1.89% (inactive)"}
{"compound": "CC(=O)Cc1nsc(NC(=O)c2csc3c2CCCC3)n1", "activity change, negative = inhibition": "-7.41% (inactive)"}
{"compound": "Cn1c(=O)c2c(n(Cc3ccccc3)c1=O)NC(=O)C2CC(=O)N1CCc2ccccc2C1", "note": "(stereo unspecified)", "activity change, negative = inhibition": "4.38% (inactive)"}
{"compound": "Cc1nc(-c2ccc(NC(=O)c3cccs3)cc2)cs1", "Potency": "1.26 µM (active)"}
{"compound": "COc1ccc(C(=O)Cn2nnc(-c3ccc(N4CCOCC4)cc3)n2)cc1OC", "Potency": "10 µM (active)"}
{"compound": "CC(C)=CCC/C(C)=C/CO/N=C1/C[C@@H](O)[C@@H](O)[C@@H]2[C@@H]3C(=O)N(C(C)(C)C)C(=O)[C@H]3CC[C@H]12", "activity change, negative = inhibition": "0.109% [at 11.4 µM] (inactive)"}
{"compound": "CCOc1ccc(N=C2SC(C(=O)O)CC(=O)N2C)cc1", "note": "(stereo unspecified)", "activity change, negative = inhibition": "-2.63% (inactive)"}
{"compound": "Cc1cccc(NC(=O)COc2ccccc2C)n1", "activity change, negative = inhibition": "-11.8% (inactive)"}
{"compound": "Cn1c(=NC(=O)CSCC(=O)N2CCOCC2)sc2ccccc21", "activity change, negative = inhibition": "0.14% (inactive)"}
{"compound": "C=CCSc1nc2ccccc2[nH]1", "activity change, negative = inhibition": "-5.6% (inactive)"}
{"compound": "O=C1OCCC=C1[C@@H](O)CCc1ccccc1", "activity change, negative = inhibition": "1.7% [at 11.4 µM] (inactive)"}
{"compound": "O=C(Nc1ccncc1)c1cc2ccccc2o1", "Potency": "20 µM (active)"}
{"compound": "COc1cccc(NS(=O)(=O)c2ccc3[nH]cc(C(=O)NCCCOC(C)C)c(=O)c3c2)c1", "activity change, negative = inhibition": "1.42% (inactive)"}
{"compound": "Cc1nn2c3ccccc3nc2n(C)c1=O", "activity change, negative = inhibition": "0.967% (inactive)"}
{"compound": "CCOc1ccc(-c2nnc(-c3ccco3)o2)cc1", "Potency": "7.94 µM (active)"}
{"compound": "CC(=O)c1c(C)n(-c2ccc(N(C)C)cc2)c2ccc(OCC(N)=O)cc12", "activity change, negative = inhibition": "1.64% (inactive)"}
{"compound": "COC(=O)[C@@H]1CC[C@H](C)[C@@H](c2ccc(C)cc2)N1C(=O)c1ccc(/C=N\\OC[C@@H](O)COCc2ccco2)cc1", "activity change, negative = inhibition": "-0.535% [at 11.4 µM] (inactive)"}
{"compound": "COc1ccc(Cc2nnnn2CC(=O)O)cc1", "activity change, negative = inhibition": "2.34% (inactive)"}
{"compound": "COC(=O)c1sc(NC(=O)c2ccc(OC)cc2OC)nc1C", "Potency": "0.0794 µM (active)"}
{"compound": "CCOC(=O)c1cc(-c2nnc(-c3cc(OC)c(OC)c(OC)c3)o2)c(C)nc1C", "activity change, negative = inhibition": "0.0559% (inactive)"}
{"compound": "c1ccc(-c2[nH]ncc2-c2nc3ccccc3[nH]2)cc1", "activity change, negative = inhibition": "-10.9% (inactive)"}
{"compound": "COCCCNC(=O)CSc1nc2ccc(N3CCOCC3)cc2c(=O)n1CCc1ccccc1", "activity change, negative = inhibition": "0.796% (inactive)"}
{"compound": "O=C(c1ccco1)N1CCC[C@@]2(CCN(Cc3nccs3)C2)C1", "activity change, negative = inhibition": "2.02% [at 11.4 µM] (inactive)"}
{"compound": "O=C(NCCc1ccc2c(c1)OCCO2)c1cc2ccccc2o1", "activity change, negative = inhibition": "-1.17% (inactive)"}
{"compound": "CCOC(=O)c1[nH]c2ccc(OC)cc2c1NC(=O)N1CCOCC1", "activity change, negative = inhibition": "2.51% (inactive)"}
{"compound": "CCN(C(=O)CSc1ncn[nH]1)c1cccc2ccccc12", "activity change, negative = inhibition": "3.18% (inactive)"}
{"compound": "CCn1ccnc1C[C@@H]1COc2ccccc2O1", "Potency": "inactive"}
{"compound": "O=C(O)c1ccc(NC(=O)c2cccs2)cc1", "activity change, negative = inhibition": "1.11% (inactive)"}
{"compound": "O=C(NCc1cccnc1)c1cn(-c2ccccc2)nc1-c1cccs1", "Potency": "10 µM (active)"}
{"compound": "O=C(c1ccc2c(c1)OCCO2)C1CCN(S(=O)(=O)c2cccc(F)c2)CC1", "activity change, negative = inhibition": "0.966% (inactive)"}
{"compound": "Cn1c(-c2ccc(C(=O)c3ccccc3)s2)nc2ccccc21", "Potency": "2.51 µM (active)"}
{"compound": "O=C(O)C1CC=CCC1C(=O)NCCc1ccccc1", "note": "(stereo unspecified)", "activity change, negative = inhibition": "-0.736% (inactive)"}
{"compound": "Cc1ccc2nc(-c3ccc(SCC(=O)Nc4cc(C)on4)nc3)[nH]c2c1", "Potency": "2.51 µM (active)"}
{"compound": "CCCC(=O)N(CCc1ccccc1)Cc1nc2ccccc2c(=O)[nH]1", "activity change, negative = inhibition": "1.75% (inactive)"}
{"compound": "CCC(=O)N1c2ccc(S(=O)(=O)CCC(=O)N3CCN(c4ccccc4)CC3)cc2CC1C", "note": "(stereo unspecified)", "activity change, negative = inhibition": "-0.787% (inactive)"}
{"compound": "CCN(Cc1ccncc1)C(=O)[C@@H](CO)c1ccccc1", "Potency": "inactive"}
{"compound": "c1ccc(-n2ncc3c(N4CCCC4)ncnc32)cc1", "Potency": "5.01 µM (active)"}
{"compound": "O=C(O)C1CCN(c2ncnc3ccc(-c4ccccc4C(F)(F)F)cc23)CC1", "activity change, negative = inhibition": "0.203% [at 2.29 µM] (inactive)"}
{"compound": "O=C(Nc1ccccc1C(F)(F)F)c1cc(-c2ccc(O)cc2)on1", "activity change, negative = inhibition": "-4.79% (inactive)"}
{"compound": "CC(C)(C)c1ccc(C(=O)CSc2ncn[nH]2)cc1", "Potency": "15.8 µM (active)"}
{"compound": "COc1ccc(N2CCN(C(=O)CSc3ncnc4c3cnn4-c3ccc(OC)cc3)CC2)cc1", "activity change, negative = inhibition": "-3.13% (inactive)"}
{"compound": "CN1CCN(S(=O)(=O)c2ccc(NC(=O)c3ccco3)cc2)CC1", "activity change, negative = inhibition": "0.616% (inactive)"}
{"compound": "Cc1cc(C)c2c(c1)cc(C)c1nnc(SCC(=O)Nc3cc(C)on3)n12", "activity change, negative = inhibition": "-0.208% (inactive)"}
{"compound": "O=C(NCCCNCc1ccccc1)c1ccc(/C=N/O)nc1", "activity change, negative = inhibition": "2.11% (inactive)"}
{"compound": "O=C(Nc1ccc2c(c1)OCCO2)c1ccncc1", "activity change, negative = inhibition": "-17.4% (inactive)"}
{"compound": "CCOC(=O)c1cc2sccc2n1Cc1ccc(C#N)cc1", "activity change, negative = inhibition": "0.824% (inactive)"}
{"compound": "COc1ccc2[nH]c3cc4c(=O)c5cc(OC)ccc5[nH]c4cc3c(=O)c2c1", "activity change, negative = inhibition": "-0.432% [at 11.4 µM] (inactive)"}
{"compound": "COc1ccc(C2CC(c3ccccc3)Nc3ncnn32)cc1", "note": "(stereo unspecified)", "activity change, negative = inhibition": "2.52% (inactive)"}
{"compound": "Cc1c(S(=O)(=O)O)ccc(N=Nc2c(O)c(C(=O)O)cc3ccccc23)c1Cl", "activity change, negative = inhibition": "-2.84% [at 11.4 µM] (inactive)"}
{"compound": "C=CCn1c(SCc2nnc(-c3ccccc3)o2)nnc1C(O)c1ccccc1", "note": "(stereo unspecified)", "activity change, negative = inhibition": "-0.126% (inactive)"}
{"compound": "CC(=O)c1nc(N2C(=O)C3CC=C(C)CC3C2=O)sc1C", "note": "(stereo unspecified)", "activity change, negative = inhibition": "3.83% (inactive)"}
{"compound": "COc1ccc2c(c1)C=CC1(O2)N(CCO)c2ccccc2C1(C)C", "note": "(stereo unspecified)", "activity change, negative = inhibition": "-3.19% (inactive)"}
{"compound": "COc1ccc(C(=O)Nc2nncs2)c(OC)c1", "activity change, negative = inhibition": "-26.7% (inactive)"}
